# Source: PubChem BioAssay (EPA / NIEHS)
# Active and inactive are the calls of the source. Rule for the calls: active = hit-call score of the fitted dose curve at least 0.9, where 1 is the maximum; inactive = score below 0.9.
# Test: ATG_ERE_CIS: Attagene CIS-FACTORIAL HepG2 Assay for Estrogen Response Element (ERE) (AID 2282940)
# Details: HepG2 ERE cis-reporter, Attagene RNA transcript; actives raise or lower the signal
# Method: ATG_CIS is a cell-based, multiplexed-readout assay that uses HepG2, a human liver cell line, with measurements taken at 24 hours after chemical dosing in a 24-well plate.ATG_ERE_CIS is one of 52 assay component(s) measured or calculated from the ATG_CIS assay. It is designed to make measurements of mRNA induction, a form of inducible reporter, as detected with fluorescence intensity signals by Reverse transcription polymerase chain reaction (RT-PCR) and Capillary electrophoresis technology.Data from the assay component ATG_ERE_CIS was analyzed into 1 assay endpoint. This assay endpoint, ATG_ERE_CIS, was analyzed with bidirectional fitting relative to DMSO as the negative control and baseline of activity. Using a type of inducible reporter, measures of mRNA for gain or loss-of-signal activity can be used to understand the reporter gene at the transcription factor-level as they relate to the gene ESR1. Furthermore, this assay endpoint can be referred to as a primary readout, because this assay has produced multiple assay endpoints where this one serves a reporter gene function. To generalize the intended target to other relatable targets, this assay endpoint is annotated to the nuclear receptor intended target family, where the subfamily is steroidal.
# Human liver HepG2 cells are transiently transfected with multiple reporter transcription units (MRTUs) in 6-well plates using FuGene 6 reagent (Roche; 3 ml FuGene/1 mg DNA). The MRTU constructs are regulated by a cis-regulating element (promoter). […] A major difference between the CIS and TRANS system is that in CIS activities of endogenous TFs are measured, whereas the TRANS assay evaluates changes in activities of exogenous, chimeric NR-Gal4 proteins. […] At the end of 24 hour incubation, total RNA was isolated using TriZol reagent (Invitrogen). The isolated RNA is then reverse-transcribed using oligo(dT) primer and Mo-MLV reverse transcriptase (Invitrogen) with DNAse I (Ambion) treatment for 30 min. The one-tenth of the produced cDNA was amplified by PCR using Taq DNA polymerase (Invitrogen) and two reporter sequence-specific primers. The PCR products were fluorescently labeled by primer extension with 6-arboxyfluorescein (6-FAM) 5'-labeled reporter sequence-specific primer (2 min at 95 C, 20 s at 68 C and 10 min at 72 C) and these products were digested with 5U of HpaI (New England Biolabs) for 2h at 37 C. The fragments were purified using Qiaquick PCR columns (Qiagen), analyzed on an ABI 3130xL genetic analyzer (Applied Biosystems) with peak positions identified by using a set of X-rhodamine (ROX)-labeled MapMarker1000 molecular weight standards (BioVentures). The raw capillary electrophoresis data was processed using Attagraph software (Attagene).
Structure (SMILES),outcome,AC50
CCC12COCN1COC2,inactive,
OCCOCCO,inactive,
C[N+](C)(C)CC1CO1 (stereo not given),inactive,
CCOc1cccc(C2(N3CCN(c4ccccc4)CC3)CCC(C)CC2)c1 (stereo not given),inactive,
Cc1ccc([N+](=O)[O-])cc1,inactive,
Nc1ccc(N=Nc2ccccc2)cc1,,27 µM (active)
O=C(Oc1ccc(Br)cc1)N1CCN2CCC1CC2,inactive,
Clc1ccc(C(c2ccc(Cl)cc2)C(Cl)Cl)cc1,,19.3 µM (active)
[O-][Cl+]O,inactive,
CCCCCOC(=O)c1ccccc1C(=O)OCCCCC,inactive,
COc1cc(C=O)cc2c1[C@H](COC(N)=O)[C@]1(OC(C)=O)ON2C[C@H]2[C@@H]1N2C(C)=O,,51 µM (active)
O=C(Nc1ccccc1)c1ccccc1I,,30.3 µM (active)
CCCCCCCCn1sccc1=O,inactive,
ClC1=C(Cl)[C@]2(Cl)[C@H]3[C@H]([C@@H]4C=C[C@H]3C4)[C@@]1(Cl)C2(Cl)Cl,,16.1 µM (active)
ClC1=C(Cl)C2(Cl)C3C(Cl)C=CC3C1(Cl)C2(Cl)Cl (stereo not given),,24.4 µM (active)
CO[C@@H]1[C@H](OC(=O)NC(=O)CCl)CC[C@]2(CO2)[C@H]1[C@@]1(C)O[C@@H]1CC=C(C)C,inactive,
N#CC(Br)Br,,76.7 µM (active)
CCC[CH2][Sn]([Cl])([CH2]CCC)[CH2]CCC,inactive,
OCCCBr,inactive,
CCCCCCCCCCCCCN1CC(C)OC(C)C1 (stereo not given),inactive,
Cn1cc(-c2ccccc2)c(=O)c(-c2cccc(C(F)(F)F)c2)c1,inactive,
O=[N+]([O-])C(Br)(CO)CO,inactive,
CC(C)COC(=O)c1ccccc1C(=O)OCC(C)C,,39.6 µM (active)
Brc1ccc(Oc2ccccc2)cc1,,50.8 µM (active)
CNC(=O)Oc1cccc2c1OC(C)(C)C2,inactive,
